The source of these data is PubChem BioAssay (NCATS).

For assay [1], the target named is Cytochrome P450 2D6 (Homo sapiens) (UniProt P10635). Nature of the assay: qHTS Assay for Inhibitors and Substrates of Cytochrome P450 2D6 (AID 891). Also: nearly all actives have a fitted effect of over 60% in size. Also: potency is read from the fitted curve at half-maximal effect.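 As to activity change, negative = inhibition: luciferin methyl ether substrate demethylated by CYP2D6 with NADPH regeneration; % is scaled to controls: 0 for no effect and ±100 for the full control effect.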 A digest of the protocol: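 Human CYP2D6 (5 nM) with 30 uM Luciferin-ME EGE (at Km) in 100 mM KPO4, compound preincubated 10 min, then NADPH regeneration system for 60 min at room temperature. Luciferin read by luminescence; normalized to 1.43 uM quinidine.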
On the technique in general: Quantitative high-throughput screening tests each substance at several concentrations.

The nature of assay [2]: qHTS Assay for Identification of Small Molecule Antagonists for NFkB Signaling Pathway (AID 895; active = well fitted inhibition curve with a large enough effect in the signal ratio, with a control signal flat, not every such curve was filed as active; the % refers to the signal ratio; also: potency is read from the fitted curve at half-maximal effect; as to activity change, negative = inhibition: % is scaled to controls: 0 for no effect and ±100 for the full control effect). A digest of the protocol: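 NFkB-bla ME-180 cervical carcinoma cells with beta-lactamase reporter under NFkB response element; compounds added, then TNF alpha at 10 pM final (EC50), 5 h at 37 C. LiveBLAzer substrate 2 h, room temperature; emission 460/530 nm at 405 nm excitation.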

A short description of assay [3]: qHTS Assay for Identification of Small Molecule Agonists for Hypoxia Response Element Signaling Pathway (AID 914; active = well fitted activation curve with a large enough effect in the signal ratio, with a control signal flat, not every such curve was filed as active; the % refers to the signal ratio; also: % of control where 0% means no effect). The note with it: ME-180 (cervical carcinoma) HRE-bla reporter, beta-lactamase ratio, CoCl2, 17 h; stronger effect = higher value. In outline:
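AC50 values come from titration-series %Activity, taken as the 460/530nm ratio of CCF4 fluorescence (excitation 405nm). CellSensor HRE-bla ME-180 cells were treated 17 hours at 37 C with compound plus an EC50 level of CoCl2.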

For assay [4], the target named is Cytochrome P450 2C9 (Homo sapiens) (UniProt P11712). Nature of the assay: qHTS Assay for Inhibitors and Substrates of Cytochrome P450 2C9 (AID 883). Also: nearly all actives have a fitted effect of over 60% in size. Also: potency is read from the fitted curve at half-maximal effect. In outline: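 CYP2C9 deoxyluciferin hydroxylation, 37C, 60 min with NADPH regeneration; 10nM enzyme, 100uM Luciferin-H (KM). Glo detection reagent stopped reaction; luminescence normalized to sulphaphenazole (57uM) full inhibition.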

For assay [5], the target named is Cytochrome P450 3A4 (Homo sapiens) (UniProt P08684). The experiment in a line: qHTS Assay for Inhibitors and Substrates of Cytochrome P450 3A4 (AID 884). Also: nearly all actives have a fitted effect of over 50% in size. Also: potency is read from the fitted curve at half-maximal effect. In outline: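 20 nM human CYP3A4 with 25 uM Luciferin-PPXE (at KM) in 200 mM KPO4, preincubated 10 min with compound; NADPH regeneration started a 60 min RT reaction. Luciferin detected by luminescence, normalized to 57 uM ketoconazole as full inhibition.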

Assay [6] deals with Muscarinic acetylcholine receptor M1 (Rattus norvegicus) (UniProt P08482). Nature of the assay: qHTS Assay for Antagonists of Acetylcholine Muscarinic M1 Receptor: Kinetic Measurement of Intracellular Calcium Response (AID 943). Also: nearly all actives have a fitted effect of over 75% in size. Also: potency is read from the fitted curve at half-maximal effect.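 As to activity change, negative = inhibition: Fluo-4 calcium signal as peak divided by basal fluorescence over 4 min.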 A digest of the protocol: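 CHO cells stably expressing rat M1 were loaded with no-wash Fluo-4 dye for 1 h at 37C, pre-incubated 10 min with compound, then challenged with EC80 carbachol (100 nM final); kinetic calcium read 4 min, peak/basal ratio.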

Assay [7] in a line: Cell Viability - BJ (AID 421; calls by dose curve;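 also: potency is read from the fitted curve at half-maximal effect; cells exposed to compound for 40 hours at 37 °C before readout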). The note with it: BJ fibroblast viability, qHTS. In outline:
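Quantitative HTS: ATP depletion in BJ cells after 40 hr compound exposure in complete culture medium, detected with CellTiter-Glo; AC50 from standard Hill fits.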

The nature of assay [8]: Cell Viability - Jurkat (AID 426;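 active = dose-dependent loss of cell ATP signal giving a full or clear fitted curve, ranked by lower potency value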; also: potency is read from the fitted curve at half-maximal effect). Particulars: qHTS. A digest of the protocol:
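Jurkat (clone E6-1, human T-cell leukemia) cells, 5000/well in complete medium, were exposed to compound for 40 hr at 37 °C. Viability was read as intracellular ATP by CellTiter-Glo luminescence; AC50 came from Hill fits of concentration-response data.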

Assay [9] in a line: Cell Viability - SK-N-SH (AID 435; calls by dose curve; also: potency is read from the fitted curve at half-maximal effect). Particulars: SK-N-SH neuroblastoma cell viability qHTS. In outline:
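qHTS cytotoxicity: CellTiter-Glo ATP luminescence after 40 h compound exposure of human neuroblastoma SK-N-SH cells at 37 °C. AC50 derived by Hill-equation fitting, with DMSO as basal and 100 uM tamoxifen as full inhibition.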

Assay [10] can be described thus: Cell Viability - N2a (AID 540).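 Also: plate controls were DMSO alone for no effect and tamoxifen control for full effect; nearly all actives have a fitted effect of over 45% in size.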 Particulars: N2a mouse neuroblastoma cell viability; activity change, negative = cytotoxicity: at 92.2 µM (top of the series). A digest of the protocol:
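Mouse neuroblastoma N2a cells (1500/well) were preincubated 5 hr at 37 °C, then exposed to compounds for 40 hr at 37 °C in complete medium. Viability was read as intracellular ATP by CellTiter-Glo luminescence; AC50 from Hill fits.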

Assay [11] in a line: Cell Viability - HUV-EC-C (AID 542). Also: % is scaled to controls: 0 for no effect and ±100 for the full control effect; nearly all actives have a fitted effect of over 35% in size. In outline:
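HUV-EC-C normal human vascular endothelial cells, 1000 cells/well, pre-incubated 5 hr at 37 °C, then exposed to compounds for 40 hr at 37 °C in complete medium. Viability measured as intracellular ATP by CellTiter-Glo luminescence; AC50 from Hill fits.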

The nature of assay [12]: Cell Viability - SH-SY5Y (AID 544).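 Also: 0% = DMSO alone and -100% = 100 µM tamoxifen; nearly all actives have a fitted effect of over 55% in size.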 The note with it: SH-SY5Y neuroblastoma cell viability; viability change, negative = cytotoxic: at 92.2 µM (top of the series). In outline:
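Human neuroblastoma SH-SY5Y cells (1500/well) in complete medium were exposed to compounds for 40 hr at 37 °C; intracellular ATP was then quantified by CellTiter-Glo luminescence after 20 min at room temperature. AC50 came from Hill-equation concentration-response fits.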

The nature of assay [13]: Cell Viability - Renal Proximal Tubule (AID 545).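 Also: 0% = DMSO only and -100% = 100 µM tamoxifen; nearly all actives have a fitted effect of over 40% in size.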 A digest of the protocol:
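Viability taken as intracellular ATP (CellTiter-Glo luminescence) after 40 hr, 37 °C compound treatment of primary proximal tubule cells from rat kidney, 1000 cells/well; Hill-equation fits of qHTS concentration-response data gave AC50.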

The nature of assay [14]: Cell Viability - Mesenchymal (AID 546).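 Also: cells exposed to compound for 40 hours before reading; 0% = DMSO only and -100% = 100 µM tamoxifen.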 In outline: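 Normal human renal glomerulus-derived kidney mesenchymal cells, 1000 per well in complete medium, were treated with compounds for 40 hr at 37 °C. Viability was read as intracellular ATP by CellTiter-Glo luminescence; AC50 values came from Hill-equation fits of qHTS concentration-response data.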
In assay [15] the target is Glucocorticoid receptor (Homo sapiens) (UniProt P04150). Nature of the assay: qHTS assay for small molecule agonists of glucocorticoid receptor signaling (AID 588532; active = well fitted curve in the direction sought with a large enough effect in the signal ratio, with a control signal flat; the % refers to the signal ratio;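 also: 100% = dexamethasone at 0.1 µM and 0% = DMSO only wells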). Particulars: HeLa MMTV-bla, beta-lactamase ratio, agonist, 18 h; stronger effect = higher value; percent of dexamethasone control, DMSO zero. In outline:
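Stimulation of a glucocorticoid response element-driven beta-lactamase gene was measured in HeLa cells. Responses were scaled between DMSO basal and 0.1 uM dexamethasone, then fitted for half-maximal stimulation.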

A short description of assay [16]: qHTS assay for small molecule agonists of retinoid X receptor alpha signaling (AID 588544). The note with it: HEK293T RXRa-UAS-bla, beta-lactamase reporter, 18 h; 530 nm emission.
For assay [17], the target named is Thyroid hormone receptor beta (Homo sapiens) (UniProt P10828). Nature of the assay: qHTS assay for small molecule agonists of thyroid hormone receptor beta signaling (AID 588545; calls by dose curve;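 also: 0% = DMSO only and 100% = 10 nM T3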). In outline:
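TR-UAS-bla-GripTite HEK 293 cells in medium with 2% charcoal/dextran FBS, 0.1 mM NEAA and 1 mM sodium pyruvate were treated with titrated compounds for 18 hrs at 37 C. Beta-lactamase reporter was read with CCF4 dye (ex 405, em 460/530 nm); EC50 from Hill fits.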

Assay [18] can be described thus: qHTS assay for small molecule antagonists of retinoid X receptor alpha signaling (AID 588546; active = well fitted inhibition curve with a large enough effect in the signal ratio, with a control signal flat, not every such curve was filed as active; the % refers to the signal ratio;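 also: cells stimulated with 9-cis-retinoic acid as agonist; % is scaled to controls: 0 for no effect and ±100 for the full control effect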). Particulars: HEK293T RXRa-UAS-bla, beta-lactamase ratio, antagonist mode; measured here: W530 green channel, cytotoxicity proxy. A digest of the protocol:
(§1)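 Beta-lactamase reporter inhibition, read as CCF4 fluorescence ratio (ex 405, em 460/530 nm) after 2 h at RT. HEK293T UAS-bla cells, 2500/well, were stimulated with 9-cis-RA at 500 or 100 nM final alongside test compound for 18 h at 37 C.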

Assay [19] concerns the target Retinoic acid receptor RXR-alpha (Homo sapiens) (UniProt P19793). Described as above. Particulars: HEK293T RXRa-UAS-bla, beta-lactamase ratio, antagonist mode. A digest of the protocol: as §1
In assay [20] the target is Thyroid hormone receptor beta (Homo sapiens) (UniProt P10828). Nature of the assay: qHTS assay for small molecule antagonists of thyroid hormone receptor beta signaling (AID 588547; active = well fitted inhibition curve with a large enough effect in the signal ratio, with a control signal flat, not every such curve was filed as active; the % refers to the signal ratio;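 also: cells stimulated with 0.4 nM T3 agonist during compound exposure; % is scaled to controls: 0 for no effect and ±100 for the full control effect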). Particulars: TR-UAS-bla HEK293, beta-lactamase ratio, antagonist mode, 18 h. A digest of the protocol:
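TR-UAS-bla GripTite HEK293 cells in 2% charcoal/dextran FBS medium were preincubated 4 h at 37 C, given compound (0.59 nM to 92 uM) plus 0.4 nM T3 (final) for 18 h, then CCF4 for 2 h at RT; Hill fit gave IC50.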

Inconclusive results are not listed. The source made the active and inactive calls. Unless noted, calls follow the shape of the dose curve; as a rule, active = well fitted curve in the direction sought with a large enough effect; inconclusive = small, poorly fitted or top-dose-only effect, or another doubt; inactive = no such curve, though single readings can be large; an effect the other way counts as inactive or inconclusive.

Sequence of Cytochrome P450 2C9 (Homo sapiens) (P11712 whole entry, looked up): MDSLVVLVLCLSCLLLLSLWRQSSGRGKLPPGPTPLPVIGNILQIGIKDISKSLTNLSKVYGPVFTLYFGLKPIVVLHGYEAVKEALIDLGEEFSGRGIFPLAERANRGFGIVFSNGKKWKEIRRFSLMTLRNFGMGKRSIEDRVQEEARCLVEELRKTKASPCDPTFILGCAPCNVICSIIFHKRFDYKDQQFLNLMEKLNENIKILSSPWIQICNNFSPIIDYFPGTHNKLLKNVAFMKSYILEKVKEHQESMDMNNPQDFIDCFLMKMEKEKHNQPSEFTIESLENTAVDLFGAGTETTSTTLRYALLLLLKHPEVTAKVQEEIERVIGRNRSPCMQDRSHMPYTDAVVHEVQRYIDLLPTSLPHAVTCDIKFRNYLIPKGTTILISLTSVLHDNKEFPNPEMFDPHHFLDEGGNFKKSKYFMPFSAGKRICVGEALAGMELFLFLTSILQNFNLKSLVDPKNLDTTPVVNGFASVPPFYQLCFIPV
Sequence of Muscarinic acetylcholine receptor M1 (Rattus norvegicus) (P08482 whole entry, looked up): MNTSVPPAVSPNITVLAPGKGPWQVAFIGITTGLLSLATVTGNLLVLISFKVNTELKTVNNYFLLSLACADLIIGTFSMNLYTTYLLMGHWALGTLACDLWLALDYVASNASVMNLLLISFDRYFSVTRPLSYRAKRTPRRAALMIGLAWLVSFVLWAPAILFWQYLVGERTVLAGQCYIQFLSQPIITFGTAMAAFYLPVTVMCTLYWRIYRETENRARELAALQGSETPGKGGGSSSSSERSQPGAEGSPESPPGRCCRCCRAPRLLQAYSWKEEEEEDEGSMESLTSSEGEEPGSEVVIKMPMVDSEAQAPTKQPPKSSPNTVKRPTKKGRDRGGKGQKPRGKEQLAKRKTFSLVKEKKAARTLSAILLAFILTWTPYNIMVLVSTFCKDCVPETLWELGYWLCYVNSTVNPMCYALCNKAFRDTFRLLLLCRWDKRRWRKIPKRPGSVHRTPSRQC
Sequence of Cytochrome P450 3A4 (Homo sapiens) (P08684 whole entry, looked up): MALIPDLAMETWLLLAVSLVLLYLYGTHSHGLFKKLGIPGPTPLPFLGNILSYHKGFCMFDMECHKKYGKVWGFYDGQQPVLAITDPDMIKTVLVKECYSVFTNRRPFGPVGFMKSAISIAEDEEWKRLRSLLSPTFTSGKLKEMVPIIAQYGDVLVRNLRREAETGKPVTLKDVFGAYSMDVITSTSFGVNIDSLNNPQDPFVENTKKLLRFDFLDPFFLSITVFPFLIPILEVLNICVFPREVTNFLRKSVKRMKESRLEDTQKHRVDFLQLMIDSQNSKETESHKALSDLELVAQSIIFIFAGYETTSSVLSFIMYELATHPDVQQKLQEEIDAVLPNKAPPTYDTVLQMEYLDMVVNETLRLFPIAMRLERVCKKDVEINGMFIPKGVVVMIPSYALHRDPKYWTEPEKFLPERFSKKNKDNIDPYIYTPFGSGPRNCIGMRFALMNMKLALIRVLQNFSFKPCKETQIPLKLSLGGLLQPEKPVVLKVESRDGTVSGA
Sequence of Cytochrome P450 2D6 (Homo sapiens) (P10635 whole entry, looked up): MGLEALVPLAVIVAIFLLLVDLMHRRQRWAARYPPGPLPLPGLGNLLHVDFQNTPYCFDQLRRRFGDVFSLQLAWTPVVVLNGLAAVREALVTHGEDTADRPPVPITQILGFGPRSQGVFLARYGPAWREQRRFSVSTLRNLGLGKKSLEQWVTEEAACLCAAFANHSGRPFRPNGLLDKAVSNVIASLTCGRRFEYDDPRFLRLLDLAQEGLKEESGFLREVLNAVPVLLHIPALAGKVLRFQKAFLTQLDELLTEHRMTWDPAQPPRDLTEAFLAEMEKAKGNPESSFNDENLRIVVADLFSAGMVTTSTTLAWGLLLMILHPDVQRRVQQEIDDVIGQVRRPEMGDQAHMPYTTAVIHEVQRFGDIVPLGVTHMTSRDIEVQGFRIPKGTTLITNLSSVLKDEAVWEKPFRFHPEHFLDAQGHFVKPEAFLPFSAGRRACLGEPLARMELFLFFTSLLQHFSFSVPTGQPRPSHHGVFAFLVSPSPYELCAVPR
Sequence of Thyroid hormone receptor beta (Homo sapiens) (P10828 whole entry, looked up): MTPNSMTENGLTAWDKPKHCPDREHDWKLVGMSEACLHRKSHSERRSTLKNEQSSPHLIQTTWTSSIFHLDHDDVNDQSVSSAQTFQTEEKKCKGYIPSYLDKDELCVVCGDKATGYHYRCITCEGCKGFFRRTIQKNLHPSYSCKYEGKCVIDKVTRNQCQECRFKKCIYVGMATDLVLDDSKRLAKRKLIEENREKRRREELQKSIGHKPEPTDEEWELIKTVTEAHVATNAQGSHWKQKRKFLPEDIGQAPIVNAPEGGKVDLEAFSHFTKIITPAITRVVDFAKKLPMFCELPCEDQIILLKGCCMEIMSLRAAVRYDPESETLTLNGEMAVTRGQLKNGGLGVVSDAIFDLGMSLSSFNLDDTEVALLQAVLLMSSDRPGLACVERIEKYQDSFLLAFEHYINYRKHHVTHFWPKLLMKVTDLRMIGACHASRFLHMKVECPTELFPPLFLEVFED
Sequence of Glucocorticoid receptor (Homo sapiens) (P04150 whole entry, looked up): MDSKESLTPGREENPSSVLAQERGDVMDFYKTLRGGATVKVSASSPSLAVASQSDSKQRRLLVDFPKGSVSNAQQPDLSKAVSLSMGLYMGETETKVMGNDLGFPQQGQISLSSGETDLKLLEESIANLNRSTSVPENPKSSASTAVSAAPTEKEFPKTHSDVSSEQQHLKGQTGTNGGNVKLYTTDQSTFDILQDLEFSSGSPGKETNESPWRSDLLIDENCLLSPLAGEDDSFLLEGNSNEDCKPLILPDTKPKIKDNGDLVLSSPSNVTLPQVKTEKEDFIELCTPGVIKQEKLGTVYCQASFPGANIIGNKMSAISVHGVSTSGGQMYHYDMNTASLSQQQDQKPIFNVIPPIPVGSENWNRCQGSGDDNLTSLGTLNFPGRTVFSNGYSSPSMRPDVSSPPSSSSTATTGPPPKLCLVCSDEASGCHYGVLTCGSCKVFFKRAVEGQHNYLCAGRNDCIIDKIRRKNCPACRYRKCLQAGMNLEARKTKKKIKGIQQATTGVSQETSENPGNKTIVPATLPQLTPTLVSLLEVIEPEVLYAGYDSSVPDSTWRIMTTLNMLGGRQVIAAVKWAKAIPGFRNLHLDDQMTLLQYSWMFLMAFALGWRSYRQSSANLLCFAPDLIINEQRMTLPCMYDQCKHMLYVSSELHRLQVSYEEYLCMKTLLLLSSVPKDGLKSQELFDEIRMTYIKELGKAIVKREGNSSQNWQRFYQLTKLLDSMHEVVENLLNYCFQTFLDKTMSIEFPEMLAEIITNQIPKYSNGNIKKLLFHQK
Sequence of Retinoic acid receptor RXR-alpha (Homo sapiens) (P19793 whole entry, looked up): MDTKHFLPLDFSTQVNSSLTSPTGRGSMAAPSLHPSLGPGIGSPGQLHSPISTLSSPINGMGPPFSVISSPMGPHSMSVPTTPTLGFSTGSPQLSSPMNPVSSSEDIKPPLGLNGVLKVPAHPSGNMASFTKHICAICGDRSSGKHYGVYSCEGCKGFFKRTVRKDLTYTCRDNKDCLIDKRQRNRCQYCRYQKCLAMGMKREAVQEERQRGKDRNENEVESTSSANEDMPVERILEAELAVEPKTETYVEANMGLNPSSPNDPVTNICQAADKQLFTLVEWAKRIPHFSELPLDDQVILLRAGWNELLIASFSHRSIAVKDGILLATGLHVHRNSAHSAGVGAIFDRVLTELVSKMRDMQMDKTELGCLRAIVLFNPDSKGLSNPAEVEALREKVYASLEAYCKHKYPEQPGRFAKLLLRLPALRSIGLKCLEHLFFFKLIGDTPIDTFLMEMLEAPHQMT

As to `CN1C[C@@H](CS(=O)(=O)N(C)C)C[C@H]2c3cccc4c3c(cn4C)C[C@@H]21`, the Potency in assay [1] is 3.98 µM (active). Besides, the Potency result in assay [2] was “inactive”.

Take `Cc1c([C@@H](C)[C@H]2NC[C@H](C)C[C@@H]2O)ccc2c1C[C@@H]1[C@H]2CC=C2C[C@@H](O)CC[C@@]21C`: in assay [3], the activation was 4.43% (inactive).

Turning to `CO[C@@H]([CH2][Hg])CN1C(=O)c2ccccc2S1(=O)=O.Cn1c(=O)c2nc[nH]c2n(C)c1=O`, the Potency entry in assay [1] is “inactive”.

Take `Cc1nc2ccccc2cc1C[N+]12CN3CN(CN(C3)C1)C2`: the activation in assay [3] is 9.32% (inactive).

With `C[N+]1(C)C2CC(OC(=O)C(CO)c3ccccc3)CC1[C@@H]1O[C@H]21` (some centres not stated), the Potency entry in assay [2] was “inactive”.

With `Oc1ccc(CCNCc2cc3c(cc2Br)OCO3)cc1`, the Potency in [1] was 0.316 µM (active). Also, the activation in assay [3] was -17.8% (inactive).

With `N[C@H](Cn1cc(I)c(=O)[nH]c1=O)C(=O)O`, the Potency result in assay [4] and in assay [1] was “inactive” each time.

For the compound `C[C@H]1CC[C@@]2(NC1)O[C@@H]1C[C@@H]3[C@@H]4CC=C5C[C@@H](O)CC[C@]5(C)[C@@H]4CC[C@]3(C)[C@H]1[C@@H]2C`, the activity change, negative = inhibition in assay [5] is 33.7% [at 11.4 µM] (inactive).

On to `O=C(O)c1cc(N=Nc2ccc([As](=O)(O)O)cc2)ccc1O`, for which, in assay [1], the Potency result is “inactive”.

As to `CC(C)[C@@]1(NC(=O)[C@H]2C[C@H]3c4cccc5[nH]cc(c45)C[C@@H]3N(C)C2)O[C@]2(O)[C@H]3CCCN3C(=O)[C@H](Cc3ccccc3)N2C1=O`, the Potency in assay [4] is 2.51 µM (active).

As for `C[Se]C[C@@H](N)C(=O)O`, the Potency result in assay [6] was “inactive”.

As to `CC(=O)c1c(O)c(C)c(O)c(Cc2c(O)c3c(c(C(=O)/C=C\c4ccccc4)c2O)OC(C)(C)C=C3)c1O`, the Potency in assay [4] was 0.631 µM (active); in assay [5], 6.31 µM (active); in [2], 0.794 µM (active). The Potency entry in assay [1] and in assay [6] was “inactive” each time.

Regarding `O=C(Nc1cc[c]([Sb](=[O])([OH])[OH])cc1)c1ccccc1`, the activity change, negative = inhibition in [4] was 2.5% [at 11.4 µM] (inactive). Besides, in assay [1], the Potency result is “inactive”.

`CCCN1CC[C@@H]2c3cc(O)ccc3CC[C@H]21`: in assay [2], the Potency result is “inactive”. For the same compound, in assay [6], the Potency was 14.1 µM (active).

As to `N=C(N)SCc1ccc(Cl)c2ccccc12` (tested in a mixture with another compound), the Potency is 3.98 µM (active) in assay [4] and 3.16 µM (active) in assay [1].

As for `C[C@]12CC[C@H](O)CC1=CC[C@@H]1[C@H]2CC[C@]2(C)C(=O)CC[C@H]12`, the Potency entry in [2] was “inactive”.

In the case of `O=C(O)[C@H]1C2c3ccccc3C(c3ccccc32)[C@@H]1C(=O)NCC1CC1`, the activation in [3] was -0.158% (inactive).

As to `O=[N+]([O-])c1cc(Cl)c(Cl)cc1Cl`, the Potency in [7], in assay [8] and in assay [9] was > 92 µM (inactive) in each case. Moreover, the Potency result in [10], in [11], in assay [12], in assay [14], in assay [5] and in [17] was “inactive” throughout. The call in assay [13] was inactive. Further, the activation in [15] is -2.16% (inactive). The max response was 10.7% in assay [16], 2.5% in assay [18] and 7.08% (inactive) in assay [19]. For the same compound, in assay [20], the activity change % (negative = inhibition) is 5.06% (inactive).
